Reference: the supplement of paper PMC9446081
Among all 39,000 compounds or so, about 220 (0.56%) showed activity. Shown is part of a subset that was picked to be rich in actives. Unmarked numbers belong to inactive results.
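Further: Wild-type cells incubated without shaking, value is the mean of two biological replicates.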

What follows are compounds tested on Escherichia coli K-12 BW25113 (assay: relative growth (OD600 normalised to plate interquartile mean) (fraction); higher = less growth inhibition, active = 0.2 or less). Details: 50 µM; LB; incubation time: overnight (16-24 h).
`Cc1noc(C)c1S(=O)(=O)Nc1ccc2c(c1)C(=O)N([C@@H](C)CO)C[C@@H](C)[C@@H](CN(C)S(=O)(=O)c1cccs1)O2` showed a relative growth of 1.01. `C[C@H]1CN([C@@H](C)CO)C(=O)c2cc(NC(=O)Cc3ccccc3)ccc2O[C@@H]1CN(C)S(=O)(=O)c1cccs1` gave a relative growth of 0.993. `O=C(Oc1ccc(Cl)cc1)c1sc2ccccc2c1Cl` gave a relative growth of 1.05. With `C[C@@H]1CN([C@H](C)CO)S(=O)(=O)c2ccc(-c3cncnc3)cc2O[C@H]1CN(C)C(=O)Cc1cccnc1` the relative growth was 0.98. For `Cc1ccc(S(=O)(=O)Nc2ccc3c(c2)C(=O)N([C@@H](C)CO)C[C@@H](C)[C@@H](CN(C)C(=O)Nc2cccc4ccccc24)OCCCC[C@@H](C)O3)cc1`, the relative growth was 0.998. `Cc1cn([C@H]2CC[C@@H](CO)O2)c(=O)[nH]c1=O` was tested, and the relative growth was 0.531. `COC1(NC(=O)Cc2cccs2)C(=O)N2C(C(=O)[O-])=C(COC(N)=O)CSC21.[Na+]` (configuration not stated) was tested, and the relative growth was 0.0688 (active). Work on `N=c1sccn1CC(=O)O` yielded a relative growth of 1.04. Work on `COc1cc(N2CCC3(CC2)CNC(=O)CO3)ncn1` yielded a relative growth of 0.968. In the case of `COc1ccc(Cc2nn[nH]n2)cc1`, the relative growth is reported as 1. In the case of `NC[C@H]1O[C@H](O[C@H]2[C@H](O)[C@@H](O[C@H]3O[C@H](CO)[C@@H](O)[C@H](N)[C@H]3O)[C@H](N)C[C@@H]2N)[C@H](N)C[C@@H]1O`, the relative growth is reported as 0.0393 (active). `C[C@H](CO)N1C[C@H](C)[C@H](CN(C)S(=O)(=O)c2ccccc2)Oc2ccc(NC(=O)C3CC3)cc2CC1=O` showed a relative growth of 1. For `COC1(NC(=O)CSCC#N)C(=O)N2C(C(=O)[O-])=C(CSc3nnnn3C)CSC21.[Na+]` (configuration not stated), the relative growth was 0.0458 (active). `CCC(NC(C)C)C(O)c1ccc(O)c(O)c1.CS(=O)(=O)O` (configuration not stated) was tested, and the relative growth was 1.04. `C[C@@H]1CN([C@H](C)CO)C(=O)c2cc(NS(=O)(=O)c3cccs3)ccc2O[C@H]1CN(C)Cc1ccc(-c2ccccc2)cc1` showed a relative growth of 0.997. `CO[C@@H]1CN(C)C(=O)c2cc(NC(=O)c3ccccc3)ccc2OC[C@@H](C)N(C(=O)CN(C)C)C[C@@H]1C` was tested, and the relative growth was 0.926. Work on `Nc1nnc(C(=O)c2ccccc2N)s1` yielded a relative growth of 0.951. `O=P(O)(O)CN(CCN(CP(=O)(O)O)CP(=O)(O)O)CP(=O)(O)O` gave a relative growth of 0.926. In the case of `NC(=O)c1cc(S(N)(=O)=O)ccc1Cl`, the relative growth is reported as 0.993. In the case of `CON=C(C(=O)NC1C(=O)N2C(C(=O)O)=C(C[N+]3(C)CCCC3)CSC12)c1csc(N)n1.[Cl-]` (configuration not stated), the relative growth is reported as 0.0437 (active). `CO[C@@H]1CN(C)C(=O)c2cc(NC(=O)c3ccc(F)cc3)ccc2OC[C@@H](C)N(C(=O)CN(C)C)C[C@H]1C` was tested, and the relative growth was 0.988. In the case of `Nc1nc(/C(=C/CC(=O)O)C(=O)N[C@@H]2C(=O)N3C(C(=O)O)=CCS[C@H]23)cs1`, the relative growth is reported as 1.01. `C[C@@H]1CN([C@@H](C)CO)C(=O)c2cc(NC(=O)Nc3ccc(F)cc3)ccc2O[C@@H](C)CCCCO[C@@H]1CN(C)Cc1ccncc1` was tested, and the relative growth was 0.93. `C[C@H]1CN([C@@H](C)CO)C(=O)c2cccc(NC(=O)C3CC3)c2O[C@@H]1CN(C)S(=O)(=O)c1ccc(Cl)cc1` gave a relative growth of 1. In the case of `C[C@H]1CN([C@@H](C)CO)C(=O)Cc2cc(NC(=O)NC3CCCCC3)ccc2O[C@H]1CN(C)S(=O)(=O)c1cn(C)cn1`, the relative growth is reported as 0.985. `OC[C@@H]1CN(CCN2CCOCC2)C[C@H](n2cnc3c(NC4CCC4)ncnc32)O1` gave a relative growth of 0.936. `CCN1CCN(C(=O)N[C@@H](C(=O)N[C@@H]2C(=O)N3[C@@H]2SC(C)(C)[C@@H]3C(=O)O)c2ccccc2)C(=O)C1=O` showed a relative growth of 0.606. `COc1ccc(S(=O)(=O)N(C)C[C@H]2OCCCC[C@@H](C)Oc3ccc(NC(=O)Nc4ccc(F)cc4)cc3C(=O)N([C@H](C)CO)C[C@@H]2C)cc1` showed a relative growth of 1.07. For `Cn1sccc1=O`, the relative growth was 0.0369 (active). `Cc1ccc(S(=O)(=O)N[C@@H]2C=C[C@H](CC(=O)NCCN3CCCCC3)O[C@@H]2CO)cc1` showed a relative growth of 1.01. In the case of `CN1CCN(c2c(F)cc3c(=O)c(C(=O)O)cn(CCF)c3c2F)CC1`, the relative growth is reported as 0.0442 (active). With `CC(C)NC(=O)Nc1ccc2c(c1)C(=O)N([C@H](C)CO)C[C@@H](C)[C@H](CN(C)Cc1ccc(C(F)(F)F)cc1)OCCCC[C@@H](C)O2` the relative growth was 1.02. `CCNC(=O)c1csc(N)n1` showed a relative growth of 0.971. For `C[C@@H]1CN([C@H](C)CO)C(=O)c2cccc(NS(C)(=O)=O)c2O[C@H]1CN(C)C(=O)NC1CCCCC1`, the relative growth was 1.01. `CN1CCN(C(=O)C[C@@H]2CC[C@@H]3[C@H](COC[C@H](O)CN3C(=O)Nc3ccc4c(c3)OCO4)O2)CC1` gave a relative growth of 0.974. For `CC(C)CCCC(=O)N[C@@H](CCNCS(=O)(=O)O)C(=O)N[C@H](C(=O)N[C@@H](CCNCS(=O)(=O)O)C(=O)N[C@H]1CCNC(=O)[C@H]([C@@H](C)O)NC(=O)[C@H](CCNCS(=O)(=O)O)NC(=O)[C@H](CCNCS(=O)(=O)O)NC(=O)[C@H](CC(C)C)NC(=O)[C@H](CC(C)C)NC(=O)[C@H](CCNCS(=O)(=O)O)NC1=O)[C@@H](C)O`, the relative growth was 0.0299 (active). For `CS(=O)(=O)c1ccc(C(O)C(CF)NC(=O)C(Cl)Cl)cc1` (configuration not stated), the relative growth was 0.0463 (active). `CCC(=O)Nc1ccc2c(c1)C(=O)N(C)C[C@H](OC)[C@H](C)CN(C(=O)CN1CCOCC1)[C@H](C)CO2` gave a relative growth of 0.974. `C[C@@H]1CCCCO[C@@H](CN(C)C(=O)Nc2ccc3c(c2)OCO3)[C@@H](C)CN([C@H](C)CO)C(=O)c2cc(NC(=O)c3ccccc3)ccc2O1` was tested, and the relative growth was 1.01. For `O=c1[nH]c(=O)n(C2CC(O)C(CO)O2)cc1F` (configuration not stated), the relative growth was 0.0526 (active). `CCC1OC(=O)C(C)C(OC2CC(C)(OC)C(O)C(C)O2)C(C)C(OC2OC(C)CC(N(C)C)C2O)C(C)(O)CC(C)C(=O)C(C)C(O)C1(C)O` (configuration not stated) was tested, and the relative growth was 0.408. `Cc1ccc(NC(=O)C[C@@H](N)C(=O)O)cc1` was tested, and the relative growth was 1.01. Work on `COC1=C(OC)C(=O)C(CCCCCCCCCCO)=C(C)C1=O` yielded a relative growth of 1.05. `Cc1ccc(S(=O)(=O)N(C)C[C@H]2Oc3c(NC(=O)NC(C)C)cccc3C(=O)N([C@@H](C)CO)C[C@H]2C)cc1` was tested, and the relative growth was 0.992. `COc1cc2c(cc1OC)CN(CCc1ccc(NC(=O)c3cc(OC)c(OC)cc3NC(=O)c3cnc4ccccc4c3)cc1)CC2` was tested, and the relative growth was 0.965. `C[N+](C)(CCOc1ccccc1)Cc1ccccc1.O=C([O-])c1cc2ccccc2cc1O` showed a relative growth of 0.93. `COc1ccc(S(=O)(=O)N(C)C[C@@H]2OCCCC[C@@H](C)Oc3ccc(NC(=O)Nc4cccc5ccccc45)cc3C(=O)N([C@H](C)CO)C[C@@H]2C)cc1` was tested, and the relative growth was 1.03. For `CN(C)c1ccc(O)c2c1C[C@H]1C[C@H]3[C@H](N(C)C)C(=O)[C@@H](C(N)=O)C(=O)[C@@]3(O)C(=O)[C@H]1C2=O`, the relative growth was 0.0587 (active). With `Cc1noc(C)c1NC(=O)Nc1ccc2c(c1)C(=O)N([C@@H](C)CO)C[C@@H](C)[C@H](CN(C)S(=O)(=O)c1ccc(F)cc1)OCCCC[C@H](C)O2` the relative growth was 1.03. In the case of `O=C(C[C@H]1C=C[C@H](NS(=O)(=O)c2ccccc2F)[C@@H](CO)O1)NCCCN1CCOCC1`, the relative growth is reported as 0.993. Compound `Cc1ccc(S(=O)(=O)N[C@H]2CC[C@H](CC(=O)N3CCC(Cc4ccccc4)CC3)O[C@H]2CO)cc1` has a relative growth of 1.02. With `C[C@@H]1CN([C@H](C)CO)C(=O)c2cc(NC(=O)Nc3cccc4ccccc34)ccc2O[C@@H]1CN(C)C(=O)NC1CCCCC1` the relative growth was 1. For `O=C(C1CC1)N1CCN(c2ncccn2)CC1`, the relative growth was 0.991. For `CN(Cc1ccccc1)C(=O)[C@H](Cc1ccc2ccccc2c1)NC(=O)[C@@H]1CCCN1C(=O)Nc1ccccc1[N+](=O)[O-]`, the relative growth was 1.04. For `C[C@H]1CCCCO[C@@H](CN(C)Cc2ccc(C(=O)Nc3ccccc3N)cc2)[C@@H](C)CN([C@@H](C)CO)C(=O)c2cc(N(C)C)ccc2O1`, the relative growth was 0.998. Work on `C[C@@H]1CCCCO[C@@H](CN(C)S(=O)(=O)c2ccccc2)[C@@H](C)CN([C@H](C)CO)C(=O)c2cc(NC(=O)C3CCCCC3)ccc2O1` yielded a relative growth of 1.01. Compound `C=C1C(=O)O[C@@H]2/C=C(\CO[C@@H]3O[C@H](CO)[C@@H](O)[C@H](O)[C@H]3O)CC/C=C3\C[C@H](OC3=O)[C@@H]12` has a relative growth of 0.997. For `CCOC(=O)CCn1cc(F)c(=O)[nH]c1=O`, the relative growth was 0.986. With `CC1CCc2cc(F)cc3c(=O)c(C(=O)O)cn1c23` (configuration not stated) the relative growth was 0.0455 (active). Work on `CC(C)(C)c1ccc(NC(=O)N[C@H]2CCCc3ccccc32)cc1` yielded a relative growth of 1.03. `COc1ccc(S(=O)(=O)N(C)C[C@@H]2OCCCC[C@@H](C)Oc3ccc(NC(=O)CCC(F)(F)F)cc3C(=O)N([C@H](C)CO)C[C@@H]2C)cc1` showed a relative growth of 1.01. In the case of `CN(C)[C@@H]1C(=O)[C@@H](C(N)=O)C(=O)[C@@]2(O)C(=O)[C@@H]3C(=O)c4c(O)c(NC(=O)CN5CCCC5)cc(F)c4C[C@H]3C[C@@H]12`, the relative growth is reported as 0.0357 (active). `CC[C@@H](C)CCCCC(=O)N[C@@H](CCN)C(=O)N[C@H](C(=O)N[C@@H](CCN)C(=O)N[C@H]1CCNC(=O)[C@H]([C@@H](C)O)NC(=O)[C@H](CCN)NC(=O)[C@H](CCN)NC(=O)[C@H](CC(C)C)NC(=O)[C@@H](Cc2ccccc2)NC(=O)[C@@H](CCN)NC1=O)[C@@H](C)O` was tested, and the relative growth was 0.0424 (active). `COc1ccc(CN(C)C[C@@H]2Oc3c(NC(=O)Nc4ccc(C(F)(F)F)cc4)cccc3C(=O)N([C@@H](C)CO)C[C@H]2C)cc1` gave a relative growth of 0.818. With `Cc1noc(C)c1S(=O)(=O)Nc1ccc2c(c1)CC(=O)N([C@@H](C)CO)C[C@@H](C)[C@H](CN(C)S(C)(=O)=O)O2` the relative growth was 0.975. Compound `C[C@H]1CCCCO[C@H](CN(C)C(=O)Nc2ccc(F)cc2)[C@@H](C)CN([C@@H](C)CO)C(=O)c2cc(NS(=O)(=O)c3ccc(Cl)cc3)ccc2O1` has a relative growth of 0.987. In the case of `Cn1cc(CN2CCC(C(=O)N[C@@H](c3ccc(F)cc3)c3ccc4ccccc4n3)CC2)c2ccccc21`, the relative growth is reported as 0.963.
